Results reported in the supplement of paper PMC10849652.
Of roughly 8,800 targets only a part is listed; those with a hit were picked by preference. About 0.5% of all pairs of compound and target were hits.

Experiments:
Experiment in all cases: log2 fold change, soluble protein after heating vs DMSO (PISA); higher = thermal stabilisation; K562 lysate, 10 uM; active = over 0.2 and 3.5 SD of the protein, either way, in both replicates (recomputed)
[1] = compound: C1=CC2=NC=CN=C2C=C1/C=C/3\C(=O)NC(=O)S3
In short: (§1)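 K562 pellets were dounce-homogenised in PBS pH 7.4 containing 1 mM MgCl2, and the crude extract, at 1 mg/mL protein, was exposed to 10 μM compound for 30 min. Aliquots were heated for 3 min across 48°C-58°C, pooled, brought to 0.5% NP-40 at 4°C and spun at 21,000xg for 90 min, with the supernatant taken as soluble protein. TMTpro 16plex LC-MS/MS with equalised channel sums quantified that protein. Values are log-two fold changes in thermal stability relative to solvent controls, taken from duplicates.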

[2] = compound: C1=CC=C(C=C1)C2=NC(=C(N2)C3=CC=NC=C3)C4=CC(=C(C=C4)Cl)O
In short: as §1

[3] = compound: C1CCN(C1)C(=O)NC2=CC=CC(=C2)NC3=NC=C(C(=N3)NCCC4=CN=CN4)Br
In short: as §1

[4] = compound: C1CN(CCC1(CC2=CC=C(C=C2)Cl)N)C3=NC=NC4=C3C=CN4
In short: as §1

[5] = compound: C1COCCN1CCN2C3=CC=CC=C3N=C2NC(=O)C4=CC(=CC=C4)[N+](=O)[O-] [IRAK-1-4 Inhibitor I]
In short: as §1

[6] = compound: C#Cc1cccc(Nc2ncnc3cc(OCCOC)c(OCCOC)cc23)c1 [erlotinib]
In short: as §1

[7] = compound: C/C(=N\NC(=O)C1=CC(=CC=C1)S(=O)(=O)N2CCOCC2)/C3=C(C=CC(=C3)Cl)O
In short: as §1

[8] = compound: C1=CC(=CC=C1C2=NC3=C(N2)C=C(C=C3)C(=O)N)OC4=CC=C(C=C4)Cl
In short: as §1

[9] = compound: C1=CC2=C(C=CC(=C2)/C=C\3/C(=O)NC(=NCC4=CC=CS4)S3)N=C1
In short: as §1

[10] = compound: C1=CC=C2C(=C1)C3=NNC4=CC=CC(=C43)C2=O
In short: as §1

Measured: log2 fold change

ANKRD30A (UniProt Q9BXX3)
Sequence of UniProt Q9BXX3 (Q9BXX3 whole entry, looked up): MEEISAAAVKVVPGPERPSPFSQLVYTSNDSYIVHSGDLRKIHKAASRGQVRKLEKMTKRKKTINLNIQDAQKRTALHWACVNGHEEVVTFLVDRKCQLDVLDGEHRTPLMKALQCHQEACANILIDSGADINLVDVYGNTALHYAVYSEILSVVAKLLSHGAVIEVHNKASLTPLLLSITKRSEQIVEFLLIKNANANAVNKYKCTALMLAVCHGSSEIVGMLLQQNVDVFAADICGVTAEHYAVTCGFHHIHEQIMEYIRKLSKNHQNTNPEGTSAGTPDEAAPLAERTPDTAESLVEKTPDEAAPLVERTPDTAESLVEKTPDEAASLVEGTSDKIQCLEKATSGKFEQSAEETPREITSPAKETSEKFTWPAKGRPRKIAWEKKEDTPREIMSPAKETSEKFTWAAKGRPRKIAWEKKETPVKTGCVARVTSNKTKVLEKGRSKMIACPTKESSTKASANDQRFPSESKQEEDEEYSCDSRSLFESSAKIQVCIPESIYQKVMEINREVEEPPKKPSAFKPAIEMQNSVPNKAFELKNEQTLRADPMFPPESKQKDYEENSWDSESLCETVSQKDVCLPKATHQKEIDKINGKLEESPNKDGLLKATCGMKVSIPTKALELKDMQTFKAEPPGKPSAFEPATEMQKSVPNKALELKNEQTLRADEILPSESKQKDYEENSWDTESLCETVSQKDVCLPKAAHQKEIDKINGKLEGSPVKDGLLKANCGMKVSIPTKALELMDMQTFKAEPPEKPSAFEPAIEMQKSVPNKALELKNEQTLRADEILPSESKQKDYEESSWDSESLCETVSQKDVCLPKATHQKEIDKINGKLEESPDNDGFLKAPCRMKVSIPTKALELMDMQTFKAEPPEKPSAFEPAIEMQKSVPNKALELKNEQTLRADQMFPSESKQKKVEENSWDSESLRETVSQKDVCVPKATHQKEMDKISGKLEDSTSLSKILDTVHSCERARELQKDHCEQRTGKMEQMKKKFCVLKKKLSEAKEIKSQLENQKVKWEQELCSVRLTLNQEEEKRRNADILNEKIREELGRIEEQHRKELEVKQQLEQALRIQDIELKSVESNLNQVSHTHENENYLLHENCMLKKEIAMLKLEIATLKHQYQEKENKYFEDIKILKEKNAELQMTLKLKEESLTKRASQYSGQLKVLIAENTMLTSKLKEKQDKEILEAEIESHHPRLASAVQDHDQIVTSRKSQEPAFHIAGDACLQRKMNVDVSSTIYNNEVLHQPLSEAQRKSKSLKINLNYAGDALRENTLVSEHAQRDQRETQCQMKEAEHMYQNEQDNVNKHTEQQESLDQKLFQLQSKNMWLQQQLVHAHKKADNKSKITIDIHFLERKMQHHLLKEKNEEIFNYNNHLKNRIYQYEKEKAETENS
inactive: [1] 0.035 | [2] -0.06 | [3] 0.415 | [4] 0.144 | [5] -0.176

ADK, A0A5F9ZH76
inactive: [1] 0

ACTG1 (UniProt K7EM38)
inactive: [3] -0.162 | [4] -0.155

ARHGEF2 (UniProt Q92974)
Sequence of UniProt Q92974 (Q92974 whole entry, looked up): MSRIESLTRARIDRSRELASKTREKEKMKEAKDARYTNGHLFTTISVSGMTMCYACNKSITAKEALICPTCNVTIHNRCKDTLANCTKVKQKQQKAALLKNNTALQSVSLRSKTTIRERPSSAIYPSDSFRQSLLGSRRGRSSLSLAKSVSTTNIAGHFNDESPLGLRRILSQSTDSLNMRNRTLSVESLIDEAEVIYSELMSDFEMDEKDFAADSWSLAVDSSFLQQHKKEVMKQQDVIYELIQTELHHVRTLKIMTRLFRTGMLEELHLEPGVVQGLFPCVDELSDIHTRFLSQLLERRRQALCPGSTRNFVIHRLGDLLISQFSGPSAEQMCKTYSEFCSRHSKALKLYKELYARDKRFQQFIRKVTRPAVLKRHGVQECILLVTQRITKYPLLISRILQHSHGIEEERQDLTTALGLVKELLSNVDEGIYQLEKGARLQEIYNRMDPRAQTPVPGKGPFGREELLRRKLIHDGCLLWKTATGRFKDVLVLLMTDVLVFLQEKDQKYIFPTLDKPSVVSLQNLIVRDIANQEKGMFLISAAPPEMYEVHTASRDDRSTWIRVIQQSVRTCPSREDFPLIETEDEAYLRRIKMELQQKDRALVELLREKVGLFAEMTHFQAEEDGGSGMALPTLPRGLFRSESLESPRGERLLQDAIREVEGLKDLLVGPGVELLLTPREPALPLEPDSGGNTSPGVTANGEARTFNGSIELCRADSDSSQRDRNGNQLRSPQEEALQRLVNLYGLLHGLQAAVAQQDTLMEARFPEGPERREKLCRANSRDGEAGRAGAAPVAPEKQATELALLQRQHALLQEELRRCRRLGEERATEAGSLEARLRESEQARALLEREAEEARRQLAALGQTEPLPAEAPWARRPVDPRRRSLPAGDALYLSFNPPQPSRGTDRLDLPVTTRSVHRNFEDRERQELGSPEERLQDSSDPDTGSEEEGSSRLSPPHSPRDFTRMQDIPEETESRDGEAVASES
inactive: [6] -0.006 | [7] -0.041 | [8] -0.014 | [9] -0.017 | [1] 0.002 | [2] 0.039 | [10] -0.007 | [3] -0.051 | [4] -0.018 | [5] -0.005

ACAT1, A0A5F9ZHJ0
inactive: [2] -0.128 | [5] 0.075

ACLY isoform 2 (UniProt P53396)
Sequence of UniProt P53396 (P53396 whole entry, looked up): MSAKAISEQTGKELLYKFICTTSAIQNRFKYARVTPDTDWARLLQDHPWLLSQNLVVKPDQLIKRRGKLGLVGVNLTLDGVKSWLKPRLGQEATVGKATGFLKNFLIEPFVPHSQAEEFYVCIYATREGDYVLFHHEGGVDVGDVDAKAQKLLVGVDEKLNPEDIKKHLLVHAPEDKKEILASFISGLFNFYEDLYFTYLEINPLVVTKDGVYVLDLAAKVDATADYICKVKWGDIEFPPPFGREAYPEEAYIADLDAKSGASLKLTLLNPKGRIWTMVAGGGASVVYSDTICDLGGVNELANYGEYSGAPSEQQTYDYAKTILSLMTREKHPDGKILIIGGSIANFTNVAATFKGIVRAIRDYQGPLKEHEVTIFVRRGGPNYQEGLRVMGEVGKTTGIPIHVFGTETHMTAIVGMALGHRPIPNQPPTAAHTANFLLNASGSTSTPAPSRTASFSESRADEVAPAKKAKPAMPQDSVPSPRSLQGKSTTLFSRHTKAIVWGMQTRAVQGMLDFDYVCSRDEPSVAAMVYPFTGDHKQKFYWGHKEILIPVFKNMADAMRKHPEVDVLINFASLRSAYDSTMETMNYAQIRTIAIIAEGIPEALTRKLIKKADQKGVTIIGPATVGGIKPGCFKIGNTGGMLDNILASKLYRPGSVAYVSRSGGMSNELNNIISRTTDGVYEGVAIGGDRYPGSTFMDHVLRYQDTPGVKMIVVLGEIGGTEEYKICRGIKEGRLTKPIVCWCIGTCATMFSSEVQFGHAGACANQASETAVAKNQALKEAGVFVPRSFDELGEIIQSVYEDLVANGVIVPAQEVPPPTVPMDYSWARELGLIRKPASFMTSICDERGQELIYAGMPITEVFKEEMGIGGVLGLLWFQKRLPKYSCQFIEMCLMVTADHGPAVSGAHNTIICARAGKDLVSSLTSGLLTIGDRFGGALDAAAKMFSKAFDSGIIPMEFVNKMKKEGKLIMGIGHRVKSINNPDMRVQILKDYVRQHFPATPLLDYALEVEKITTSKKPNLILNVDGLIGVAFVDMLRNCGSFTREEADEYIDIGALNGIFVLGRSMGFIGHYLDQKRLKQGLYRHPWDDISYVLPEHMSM
inactive: [7] -0.122 | [9] 0.002 | [1] -0.018 | [2] 0.012 | [10] -0.034 | [3] -0.027 | [4] -0.029 | [5] -0.053

AP5B1 (UniProt Q2VPB7)
inactive: [6] 0.006 | [8] -0.05 | [1] -0.069 | [2] 0.014 | [3] 0.073 | [4] 0.046 | [5] 0.03

ABI1 isoform 6 (UniProt Q8IZP0)
inactive: [3] -0.167 | [4] 0.213

ALDH3A1 (UniProt P30838)
Sequence of UniProt P30838 (P30838 whole entry, looked up): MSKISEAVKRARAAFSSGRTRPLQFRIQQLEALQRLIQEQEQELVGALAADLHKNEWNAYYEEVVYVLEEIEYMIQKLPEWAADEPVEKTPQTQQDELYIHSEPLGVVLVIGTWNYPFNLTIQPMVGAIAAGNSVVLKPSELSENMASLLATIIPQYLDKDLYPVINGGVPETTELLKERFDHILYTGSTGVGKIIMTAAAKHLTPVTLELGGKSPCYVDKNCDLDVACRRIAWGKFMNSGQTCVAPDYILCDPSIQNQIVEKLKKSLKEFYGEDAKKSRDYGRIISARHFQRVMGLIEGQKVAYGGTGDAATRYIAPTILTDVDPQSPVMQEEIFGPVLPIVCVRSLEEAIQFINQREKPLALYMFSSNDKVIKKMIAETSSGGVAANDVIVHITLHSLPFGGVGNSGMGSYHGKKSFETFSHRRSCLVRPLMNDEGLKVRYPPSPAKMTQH
inactive: [6] 0.147 | [8] 0.257 | [2] 0.147 | [5] 0.059

AFF1 isoform 2 (UniProt P51825)
inactive: [6] -0.001 | [7] -0.085 | [8] 0.027 | [9] 0.071 | [1] -0.068 | [2] -0.007 | [10] -0.041 | [3] -0.002 | [4] 0.005 | [5] 0.021

ABHD12 isoform 2 (UniProt Q8N2K0)
inactive: [6] -0.027 | [7] -0.031 | [8] -0.062 | [9] 0.074 | [1] 0.037 | [2] -0.064 | [10] 0 | [3] -0.03 | [4] 0.048 | [5] 0.014

AP3D1 isoform 5 (UniProt O14617)
Sequence of UniProt O14617 (O14617 whole entry, looked up): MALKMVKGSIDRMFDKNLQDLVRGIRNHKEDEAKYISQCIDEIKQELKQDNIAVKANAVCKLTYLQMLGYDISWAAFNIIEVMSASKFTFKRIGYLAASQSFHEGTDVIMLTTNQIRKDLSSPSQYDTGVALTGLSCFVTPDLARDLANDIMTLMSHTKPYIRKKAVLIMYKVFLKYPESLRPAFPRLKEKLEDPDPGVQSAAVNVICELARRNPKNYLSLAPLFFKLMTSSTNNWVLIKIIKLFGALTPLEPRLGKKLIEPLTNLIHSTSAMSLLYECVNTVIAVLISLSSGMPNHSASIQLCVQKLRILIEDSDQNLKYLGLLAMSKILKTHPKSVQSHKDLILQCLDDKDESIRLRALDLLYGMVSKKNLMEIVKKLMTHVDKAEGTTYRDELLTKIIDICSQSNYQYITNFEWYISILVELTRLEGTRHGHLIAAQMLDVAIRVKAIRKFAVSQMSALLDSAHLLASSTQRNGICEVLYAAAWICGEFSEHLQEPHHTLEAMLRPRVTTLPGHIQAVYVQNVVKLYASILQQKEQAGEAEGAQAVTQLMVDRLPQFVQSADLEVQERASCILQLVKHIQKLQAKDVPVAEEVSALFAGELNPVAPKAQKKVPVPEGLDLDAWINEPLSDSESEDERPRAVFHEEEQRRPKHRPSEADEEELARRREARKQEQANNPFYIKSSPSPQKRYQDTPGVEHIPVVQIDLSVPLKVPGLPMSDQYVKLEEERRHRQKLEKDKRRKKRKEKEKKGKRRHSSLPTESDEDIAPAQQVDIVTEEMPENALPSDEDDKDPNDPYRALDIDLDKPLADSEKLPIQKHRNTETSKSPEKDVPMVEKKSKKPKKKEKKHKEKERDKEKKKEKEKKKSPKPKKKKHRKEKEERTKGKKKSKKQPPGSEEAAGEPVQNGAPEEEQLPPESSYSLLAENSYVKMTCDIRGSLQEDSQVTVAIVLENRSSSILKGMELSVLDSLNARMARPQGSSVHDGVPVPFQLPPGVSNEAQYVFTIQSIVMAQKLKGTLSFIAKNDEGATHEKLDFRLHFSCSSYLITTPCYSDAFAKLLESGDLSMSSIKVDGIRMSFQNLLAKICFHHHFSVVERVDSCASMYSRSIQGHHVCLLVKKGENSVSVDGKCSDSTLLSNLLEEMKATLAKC
inactive: [6] -0.013 | [7] -0.004 | [8] -0.006 | [9] 0.011 | [1] 0.001 | [2] -0.007 | [10] -0.015 | [3] -0.015 | [4] -0.001 | [5] -0.003

ALDH2 (UniProt P05091)
inactive: [6] -0.048 | [7] 0.009 | [8] -0.062 | [9] 0.03 | [1] 0.042 | [2] -0.016 | [10] 0.175 | [3] 0.011 | [4] 0.023 | [5] 0.003

AIF1L (UniProt Q9BQI0)
inactive: [6] -0.035 | [8] -0.008 | [1] -0.014 | [2] 0.012 | [3] 0.329 | [4] -0.008 | [5] -0.049

AIFM2 (UniProt Q9BRQ8)
inactive: [6] -0.094 | [7] 0 | [8] 0.224 | [9] 0.071 | [1] -0.117 | [2] 0.117 | [10] 0.068 | [3] -0.025 | [4] 0.018 | [5] -0.01

ANKRD44 isoform 2 (UniProt Q8N8A2)
inactive: [6] -0.034 | [7] -0.035 | [8] 0.002 | [9] -0.083 | [1] -0.016 | [10] -0.257 | [3] -0.059 | [4] -0.032

AMD1 (UniProt P17707)
inactive: [6] 0.019 | [7] 0.011 | [8] -0.091 | [9] -0.075 | [1] 0.055 | [2] 0.061 | [10] 0.011 | [3] 0.114 | [4] -0.156 | [5] -0.036

ALKBH1 (UniProt Q13686)
inactive: [6] 0.033 | [7] -0.042 | [8] -0.02 | [9] 0.052 | [2] 0.024 | [10] -0.022 | [3] 0.211 | [4] 0.041 | [5] -0.11

ACVR1 (UniProt Q04771)
inactive: [1] 0.074

ACYP2 (UniProt P14621)
inactive: [6] -0.057 | [7] 0.256 | [8] 0.007 | [9] -0.176 | [1] 0.002 | [2] -0.049 | [10] -0.185 | [5] -0.011

AGPAT2 (UniProt O15120)
inactive: [6] -0.032 | [7] -0.064 | [8] 0.013 | [9] 0.245 | [2] -0.114 | [10] 0.024 | [3] -0.038 | [4] 0.069 | [5] -0.027

ANXA13 isoform 2 (UniProt P27216)
inactive: [6] -0.078 | [7] 0.111 | [8] -0.121 | [9] -0.019 | [1] -0.083 | [2] -0.029 | [10] 0.029 | [5] -0.174
